PLC-gamma1 inh = PLC-gamma1 (human) inhibition, primary screen. P19174. purified PLC-gamma1, fluorogenic substrate, fluorescence. inhibition, % at 12.2 µM. hit rate 0.84% among 370,000. AID 720700; in the data active = inhibition above about 9.5%
PLC-beta3 inh = inhibitors of human phospholipase C beta3; Q01970; Purified PLC-beta3, fluorogenic substrate, fluorescence; inhibition, % at 12.2 µM; hit rate 0.18% among 370,000; AID 720704;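 note: 0% = median of compound wells on plate and 100% = full blocker control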
Target sequence (Q01970 whole entry, looked up): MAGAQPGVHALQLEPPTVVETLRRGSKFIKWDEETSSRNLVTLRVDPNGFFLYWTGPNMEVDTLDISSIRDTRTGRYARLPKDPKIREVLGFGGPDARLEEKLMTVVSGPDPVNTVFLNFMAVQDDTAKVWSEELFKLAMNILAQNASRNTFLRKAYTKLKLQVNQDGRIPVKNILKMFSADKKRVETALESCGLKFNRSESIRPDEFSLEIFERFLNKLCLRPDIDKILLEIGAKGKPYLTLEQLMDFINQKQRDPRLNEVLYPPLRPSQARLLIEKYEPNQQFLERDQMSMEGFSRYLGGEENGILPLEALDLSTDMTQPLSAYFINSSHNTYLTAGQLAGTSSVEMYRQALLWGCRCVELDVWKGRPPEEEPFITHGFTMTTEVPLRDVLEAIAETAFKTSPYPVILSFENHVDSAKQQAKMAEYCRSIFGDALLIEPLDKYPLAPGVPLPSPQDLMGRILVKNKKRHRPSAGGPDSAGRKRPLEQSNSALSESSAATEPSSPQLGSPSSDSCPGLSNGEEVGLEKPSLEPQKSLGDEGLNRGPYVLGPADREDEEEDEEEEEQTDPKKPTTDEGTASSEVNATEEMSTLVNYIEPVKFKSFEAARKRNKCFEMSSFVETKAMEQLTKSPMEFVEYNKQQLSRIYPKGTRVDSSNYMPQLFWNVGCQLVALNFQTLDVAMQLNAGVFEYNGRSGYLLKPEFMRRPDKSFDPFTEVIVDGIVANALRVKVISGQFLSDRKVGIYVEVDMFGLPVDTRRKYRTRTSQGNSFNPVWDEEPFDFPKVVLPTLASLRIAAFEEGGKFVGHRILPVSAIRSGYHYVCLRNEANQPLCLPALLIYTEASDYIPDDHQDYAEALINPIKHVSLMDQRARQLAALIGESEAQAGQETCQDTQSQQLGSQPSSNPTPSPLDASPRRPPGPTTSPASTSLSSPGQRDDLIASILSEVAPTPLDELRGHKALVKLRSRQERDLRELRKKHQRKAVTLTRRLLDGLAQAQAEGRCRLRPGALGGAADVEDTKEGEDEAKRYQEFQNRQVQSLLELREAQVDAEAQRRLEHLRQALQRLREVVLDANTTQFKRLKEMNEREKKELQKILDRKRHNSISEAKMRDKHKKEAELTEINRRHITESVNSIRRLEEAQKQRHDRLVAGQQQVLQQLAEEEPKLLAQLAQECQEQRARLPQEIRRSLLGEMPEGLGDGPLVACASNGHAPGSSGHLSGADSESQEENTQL
UHRF1 binding = human UHRF1 methylated DNA binding inhibitors. Q96T88. inhibition, % at 4.4 µM. hit rate 0.75% among 370,000. UHRF1 binding to methylated oligo, TR-FRET; in the data active = inhibition above about 21%;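 note: UHRF1 SRA domain binding a hemimethylated CpG hairpin DNA probe; 0% = median of test compound wells and 100% = reference inhibitor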
MBD2 inh = blocks human MBD2 binding to methylated DNA; Q9UBB5; TR-FRET, MBD2 binding to methylated oligonucleotide; inhibition, % at 4.4 µM; hit rate 0.31% among 370,000; in the data active = inhibition above about 13%
LEDGF integ inh = blocks HIV-1 LEDGF/p75-dependent DNA integration; TR-FRET IN-LEDGF/p75 DNA integration, Eu/Cy5; inhibition, % at 3.7 µM; hit rate 0.64% among 370,000;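 active = inhibition above the screen-wide mean plus 3 SD, cut at about 13% in these data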;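 note: signal is the Cy5 over europium emission ratio at 671 and 618 nm; 0% = plate median of compound wells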
PLCg1 ctr = PLC-gamma1 inhibition, counter-screen for PLC-beta3 hits; inhibition, % at 12.3 µM; shares compounds with PLC-gamma1 inh; purified PLC-gamma1, fluorogenic substrate, fluorescence; hit rate 3.1% among 3,300; in the data active = inhibition above about 9.5%
PLCbeta3 conf = human PLC-beta3 inhibition, confirmation; shares compounds with PLC-gamma1 inh; purified PLC-beta3, fluorogenic substrate fluorescence; inhibition, % at 12.3 µM; hit rate 1% among 3,300
* hit, by the source's call; i = inactive; . = no result given. This is a sample that favours compounds with a hit; in the whole collection about 2.3% have one here. Cut-off read from the data, not from the text of the source, unless noted: active = inhibition above about 11%; inactive = the rest.

SMILES | PLC-gamma1 inh | PLC-beta3 inh | UHRF1 binding | MBD2 inh | LEDGF integ inh | PLCg1 ctr | PLCbeta3 conf
Cc1ccc([N+](=O)[O-])cc1-c1[nH]c(-c2ccc(O)c(O)c2)nc1-c1ccccc1 | 9.7* | 7.5 | -3.1 | -3.0 | -1.5 | 3.8 | 6.7
COc1ccc2[nH]cc(C(C)c3ccccc3O)c2c1 (centres undefined) | -1.8 | -3.9 | -0.8 | 1.9 | -2.8 | . | .
COC(=O)CN(n1cnnc1)S(=O)(=O)c1ccccc1Cl | 10.1* | 4.1 | 20.0 | 4.2 | 7.6 | 1.2 | 2.6
O=C(CNC(=O)c1cnccn1)Nc1ccc(F)c(F)c1F | 10.6* | 5.0 | 0.5 | -2.9 | -3.3 | -2.6 | 2.0
COCC(=O)Nc1nc(-c2ccccc2)c(C)s1 | 4.5 | 4.9 | -0.6 | 2.0 | 4.0 | . | .
COc1ccc(C2C(C(=O)Nc3ccc(C)c(C)c3)CCC(=O)N2c2ccc(OC)cc2)cc1 (centres undefined) | 2.6 | -3.7 | -3.8 | -7.6 | -0.9 | . | .
COc1ccc(Cn2ccc3ccc(-c4ccc5ccn(Cc6cccc(F)c6)c5c4)cc32)cc1 | -85.2 | -124.8 | -1.7 | 1.2 | 3.5 | . | .
Cc1ccc(C(NC(N)=O)c2ccccc2)cc1 (centres undefined) | 12.2* | 4.4 | 11.1 | -3.1 | 3.2 | -7.9 | -5.8
CCSc1cc(N2CCCC2)nc(-c2ccc(F)cc2)n1 | 8.5 | 10.8* | 2.0 | 0.9 | -0.3 | -6.1 | -3.6
Cc1ccc(C(=O)NC2CCCC2)s1 | 10.4* | 0.2 | 3.3 | 4.3 | 3.6 | -3.1 | -1.9
OCCC1CN(Cc2cccc3nonc23)CCN1Cc1ccsc1 (centres undefined) | 10.5* | 3.2 | 2.7 | -1.0 | 4.1 | 1.4 | 0.2
CN1C(=O)S/C(=C/c2cccn2-c2cccc(C(=O)O)c2)C1=O | -0.7 | -2.5 | 6.6 | 4.3 | -6.3 | . | .
COCC(=O)N1[C@H](CO)[C@@H](c2ccc(-c3cccnc3)cc2)[C@H]1CN(C)S(=O)(=O)c1ccccc1[N+](=O)[O-] | -5.0 | -4.0 | -2.9 | -0.2 | 5.6 | . | .
N#Cc1ccc(Cn2ccc3ccc(-c4ccc5ccn(C(=O)C6CC6)c5c4)cc32)cc1 | -130.6 | -173.6 | -0.6 | 0.6 | -3.0 | . | .
NC(N)=NS(=O)(=O)c1ccc(NC(=S)NC(=O)/C=C/c2cccs2)cc1 | 13.1* | -1.9 | 5.0 | 7.7 | -6.1 | -0.8 | -1.7
CC(=O)Nc1ccc(S(=O)(=O)NCC2CCC(C(=O)N3CCCCC3)CC2)cc1 (centres undefined) | 9.9* | -7.5 | 5.5 | 4.2 | -2.2 | -3.7 | -3.0
CC(O)Cc1cn(CC(=O)N2CCN(C(=O)OC(C)(C)C)CC2)nn1 (centres undefined) | 13.1* | 7.5 | 13.6 | 10.3 | 0.5 | -7.7 | -1.5
COC(=O)c1cccc(NC(=S)Nc2cc(Cl)ccc2OC)c1 | -6.5 | -12.5 | 2.9 | 6.3 | -3.1 | . | .
O=C(Nc1nc(-c2ccc(F)cc2)cs1)C1CCCO1 (centres undefined) | 11.7* | 2.6 | 1.7 | 0.9 | -0.9 | -2.8 | -1.7
CCCCNC(=O)C[C@H]1C[C@@]2(C(=O)OC)C(=C[C@H](C(C)C)O[C@@H]2C2CC2)N(CCc2ccc(OC)c(OC)c2)C1=O | -12.7 | -1.3 | -0.8 | 0.5 | -5.0 | . | .
O=C(Nc1ccc2c(c1)OCCO2)c1cc(-n2cnnc2)ccc1Cl | 11.2* | 6.1 | 0.0 | 3.7 | 0.1 | -7.9 | -5.1
COc1ccccc1CNC(=O)CN(Cc1ccc(Cl)cc1)S(C)(=O)=O | 3.3 | 11.0* | 3.2 | -0.1 | 8.8 | -3.4 | 2.1
O=C(CSc1ccc(F)cc1)NC(=O)NCc1ccccc1 | 10.2* | 0.6 | 6.5 | -2.2 | 6.8 | -0.3 | -4.4
COC(=O)[C@@H]1N=C(c2ccc(OC)cc2)O[C@]12C(=O)N(Cc1cn(-c3ccccc3)nn1)c1cccc(Cl)c12 | -0.5 | 2.8 | 17.7 | 13.0 | 0.1 | . | .
COC(=O)c1cccc(NC(=O)C(C)N2C(=O)c3ccccc3C2=O)c1 (centres undefined) | 10.0* | 6.3 | 1.9 | 3.6 | 2.5 | -3.1 | 0.8
SMILES | PLC-gamma1 inh | PLC-beta3 inh | UHRF1 binding | MBD2 inh | LEDGF integ inh | PLCg1 ctr | PLCbeta3 conf
O=[N+]([O-])c1ccccc1S(=O)(=O)N1CCc2ccccc2C1 | 1.9 | 12.4* | 3.0 | 3.5 | 5.8 | -6.0 | -2.4
COc1ccc(OC)c(S(=O)(=O)N2CCN(CC(O)CN3CCOCC3)CC2)c1 (centres undefined) | 3.7 | -4.8 | 0.6 | -2.7 | 1.4 | . | .
O=C(Nc1nnc(Cc2ccccc2)s1)c1ccccc1 | -0.6 | -6.8 | -1.5 | 1.2 | -6.0 | . | .
COc1ccc(OC)c(NC(=O)CNC(c2ccccc2)c2ccccc2)c1 | 12.7* | 2.9 | 2.8 | -3.2 | 2.5 | -6.0 | -1.6
CC(=O)Nc1sc2c(c1-c1nc3ccccc3s1)CCN(C(C)=O)C2 | -364.3 | i | -17.6 | -5.4 | 3.5 | . | .
C#CCOc1ccc(Br)cc1C(c1c(C)[nH][nH]c1=O)c1c(C)[nH][nH]c1=O | 61.6* | -2.4 | -9.4 | -6.5 | 3.1 | -2.9 | -0.8
NS(=O)(=O)c1ccc(N/N=C/c2ccc(O)cc2O)c([N+](=O)[O-])c1 | 10.0* | 3.2 | -1.1 | -0.6 | -4.2 | 12.0* | 12.8*
COC(=O)[C@]12C[C@H](CC(=O)NCc3cccc4ccccc34)C(=O)N(CCC3=CCCCC3)C1=C[C@H](C(C)C)O[C@@H]2C1CC1 | 0.0 | 1.4 | -1.1 | 1.9 | 0.9 | . | .
Clc1ccc(C2CSc3c4ncnc-4ncn32)cc1 (centres undefined) | 10.8* | 2.5 | 0.1 | -3.9 | 4.7 | -7.8 | -0.5
CC(=O)c1cc(-c2ccccc2-c2ccccc2)c(=O)n2c1CCC2 | -2.9 | -4.0 | -0.3 | 1.4 | 5.8 | . | .
O=C1C=C(c2ccc(O)cc2)C[C@@H](c2ccc3c(c2)OCO3)C1 | -6.3 | -7.4 | 16.9 | 5.5 | 3.4 | . | .
COc1ccc(/C=N/NS(=O)(=O)c2ccccc2)cc1OC(=O)c1ccc(C)cc1 | 5.2 | 0.0 | 2.6 | 3.3 | -1.6 | . | .
COc1ccc(C(CC(=O)c2ccccc2)CC(=O)c2ccccc2)cc1 | 13.0* | -3.8 | 2.2 | -6.2 | 0.6 | 6.4 | 3.5
O=c1c([N+](=O)[O-])c(Cl)c2ccccc2n1Cc1ccccc1 | -4.9 | -13.5 | 4.5 | -0.4 | 0.7 | . | .
Cc1ccc(-c2noc(Cn3nc(C(=O)O)c4ccccc4c3=O)n2)cc1 | -2.3 | -5.8 | 2.4 | 2.9 | -3.4 | . | .
CCOc1ccc(C)cc1S(=O)(=O)Nc1cccnc1 | 9.8* | 4.1 | 2.5 | -2.7 | 8.1 | -20.2 | -2.4
O=C(NCc1ccc(OC(F)(F)F)cc1)C1CCC(=O)N(C2CC2)C1 (centres undefined) | 10.7* | -3.2 | 3.2 | -5.0 | 2.0 | -0.9 | 0.4

Assay outcomes: PubChem, The Scripps Research Institute Molecular Screening Center
